Screening data from PubChem BioAssay.
A selection: hits, their analogues and other compounds. The true share with any hit is near 3.5%.
TWEAK-Fn14 inh – inhibitors of TWEAK-Fn14 interaction signaling | TWEAK-stimulated Fn14 reporter cells, luciferase luminescence, 8 h | inhibition, % at 10 µM | 2% of 360,000 active | AID 1159606; in the data active means inhibition above about 50%
HSP90 refold inh – inhibitors of HSP90 luciferase refolding in rabbit reticulocyte lysate | luciferase refolding luminescence, 3 h | inhibition, % at 5.6 µM | 0.91% of 290,000 active;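 active means inhibition above the screen-wide mean plus 3 SD, computed separately per campaign, cut at about 16% in these data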;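 further: 0% = DMSO wells and 100% = 60 µM geldanamycin wells; inhibitors lower the luminescence because luciferase stays unfolded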
Platelet DG rel – modulates dense granule release in human platelets; human platelet-rich plasma, SFLLRN dense granule ATP release, luminescence; inhibition, %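 (compounds screened at 7.5 µM in platelet-rich plasma)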; 0.22% of 300,000 active; AID 1663;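 active means mean replicate score, as percent of positive control, at or above 50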
C8 TRAIL sens – caspase-8 TRAIL sensitization | inhibition (viability loss, TRAIL sensitization), % at 10 µM | 1% of 360,000 active | NB7+C8 cells + TRAIL, ATPlite viability luminescence | AID 624354;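 active means compounds causing at least 50% loss of cell viability in the single-dose screen, relative to plate controls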
TROY signal inh – inhibitors of TROY-dependent NF-kB signaling | Q293 LMP1-TROYcd NF-kB luciferase reporter, 4 h | inhibition, % at 10 µM | 0.98% of 360,000 active;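 active means compounds whose plate-normalised and pattern-corrected inhibition of the luciferase reporter signal at the single screening dose is 50% or more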
PPC-1+TRAIL kill – PPC-1 cancer cell killing with TRAIL present | PPC-1 cells + TRAIL, ATPLite viability luminescence | cell killing (% activity), % at 4 µM or 5 µM | 0.41% of 220,000 active | AID 1443;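 active means cell killing above 50% in the first pass at 4 µM, then a duplicate retest at 5 µM averaging 50% or more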;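 further: plate controls were cells with TRAIL plus DMSO for no effect and medium-only wells lacking cells for full effect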
Starred values were filed as active, the others as inactive; . = not tested or not shown.

SMILES | TWEAK-Fn14 inh | HSP90 refold inh | Platelet DG rel | C8 TRAIL sens | TROY signal inh | PPC-1+TRAIL kill
CCN1CCN(c2ncnc3c2cnn3-c2ccc(Cl)cc2)CC1 | 9 | . | 11 | 3 | 41 | 8
CN1CCN(CCCNC(=O)c2ccc(/C=C3\Sc4ccccc4N(Cc4ccc(F)cc4)C3=O)cc2)CC1 | -53 | 4 | 4 | 4 | -11 | 6
CCc1nnc(NC(=O)c2ccc(Cl)c(S(=O)(=O)N3CCc4ccccc43)c2)s1 | -9 | 1 | -3 | 18 | 61* | 8
CC1(C)CC=CC(COC(=O)c2ccccc2C(=O)O)C1 (stereo not given) | 96* | . | . | -5 | -30 | .
COc1ccc(-n2nc(C(=O)NCC(=O)N3CC(C)CC(C)C3)c3ccccc3c2=O)cc1 (stereo not given) | 9 | 1 | -2 | 1 | -15 | .
COc1ccccc1NC(=O)CSc1ccc(-c2cccs2)nn1 | 53* | 0 | -4 | -1 | 26 | -2
COc1cccc(CNC(=S)Nc2ccc3c(c2)c(=O)n(C)n3Cc2ccccc2)c1 | 15 | . | . | -15 | 21 | .
Cc1ccc2c(c1)cc(C)c1nnc(SCC(=O)NCc3ccco3)n12 | 9 | -1 | 3 | -5 | -8 | -11
Cc1ccccc1NC(=O)Cc1nc(COC(=O)c2ccc(S(C)(=O)=O)c([N+](=O)[O-])c2)cs1 | 69* | . | . | 54* | 46 | .
Cc1nn(-c2ccccc2)c2c1C(c1c(C)[nH]c(C#N)c1C)C(C#N)=C(N)O2 (stereo not given) | -9 | 36* | . | 4 | -23 | -27
O=C(Nc1ccc2oc(-c3ccccc3F)nc2c1)c1ccc2c(c1)OCCO2 | 72* | 0 | -2 | 28 | 60* | 7
COc1ccc(C)c2sc(=NC(=O)c3ccc(C(C)=O)cc3)n(C)c12 | 40 | 5 | 7 | 30 | 51* | 28
Cc1ccc(NC(=O)c2ccc(Nc3c([N+](=O)[O-])cc([N+](=O)[O-])cc3[N+](=O)[O-])cc2)cc1 | 94* | -5 | 1 | 19 | 66* | 46
Cc1ccn2c(c1)nc(=S)n2C(=O)c1ccco1 | . | -3 | -8 | . | . | 71*
O=C1C(=O)c2ccccc2C(O)=C1CCCCl | 5 | 9 | 4 | 68* | -4 | 11
O=c1c(Sc2ccccc2)c(C(F)(F)F)[nH]n1-c1ccccc1 | 7 | -8 | -8 | 11 | 53* | 12
c1ccc(-c2noc(-c3ccco3)n2)nc1 | 53* | 10 | 13 | 5 | -16 | 26
NC(=O)C1C2C=CC(C2)C1c1ccccc1 (stereo not given) | 10 | . | . | -14 | -8 | .
O=C(CC(Nc1ccccc1Cl)C(=O)O)c1ccccc1 (stereo not given) | 61* | 3 | -4 | 13 | 65* | 5
O=C(c1ccc(S(=O)(=O)N2CCCC2)cc1)N1CCCCCC1 | 3 | -3 | -1 | -10 | 3 | 8
O=c1[nH]c(C2CCCN(S(=O)(=O)Cc3ccccc3)C2)nc2c1nnn2Cc1cccc(Cl)c1 (stereo not given) | 4 | 2 | -2 | -2 | 18 | .
O=C(NCc1cccs1)c1nc2c(nnn2Cc2ccccc2Cl)c(=O)[nH]1 | 96* | 2 | -6 | 25 | 83* | 22
CC(C)(C)S(=O)N1Cc2cc(C(=O)NCC(F)(F)F)nc(-c3cccc(-c4cccc(F)c4)c3)c2[C@@H]1CCO (stereo not given in full) | 53* | . | . | -12 | 7 | .
Cc1cc(C)cc(N(CC(=O)Nc2ccc(-c3nc4ccc(C)cc4s3)cc2)S(C)(=O)=O)c1 | 7 | 0 | -3 | 4 | -20 | 12
Cc1cc(C(=O)Nc2sc3c(c2C#N)CCCC3)no1 | -1 | 5 | 6 | 52* | 24 | 20
SMILES | TWEAK-Fn14 inh | HSP90 refold inh | Platelet DG rel | C8 TRAIL sens | TROY signal inh | PPC-1+TRAIL kill
COc1ccc(OCCN(C)Cc2ccccc2)cc1 | -9 | 4 | -2 | -3 | -32 | 0
N#C/C(=N/Nc1ccc(S(=O)(=O)N2CCOCC2)cc1)C(N)=O | -2 | 3 | -2 | 0 | -2 | 11
CNC(=S)NNC(=O)CSCc1c(Cl)cccc1Cl | -1 | -1 | -3 | -22 | -2 | -15
Cc1cccc(-n2c(-c3csc(C)c3C)n[nH]c2=S)c1 | 92* | 8 | 7 | -1 | 3 | -9
Cc1ccnc(NC(=O)Nc2ccc(F)cc2)c1 | 5 | -1 | -2 | 14 | -21 | 33
COc1ccc(-n2c(Cc3cccn3C)nnc2SCC(=O)Nc2cccc(OC)c2)cc1 | 23 | 1 | 0 | -3 | -9 | 28
CCN(C(=O)C1CC1)C1CCS(=O)(=O)C1 (stereo not given) | 12 | . | -8 | 12 | 66* | .
CN(C)/C=C/C(=O)/C=C/c1ccc(Cl)cc1 | -20 | -2 | 4 | 10 | -67 | 26
Clc1cccc(Cl)c1/C=C/c1nc2ccccc2[nH]1 | 3 | 3 | -5 | 68* | -40 | 47
Cc1cc2nc(-c3ccc(SCC(=O)Nc4ccc5c(c4)OCCO5)nc3)[nH]c2cc1C | 8 | -1 | 0 | 67* | -22 | 46
COc1ccc(/C=C2\SC(=S)N(CC3CCCO3)C2=O)cc1 (stereo not given) | -57 | 0 | 12 | 2 | -67 | 14
CCc1nc2ccc(C(=O)Nc3ccc(OC)c(OC)c3)cn2c1N(C)Cc1nccs1 | 7 | . | . | 3 | -2 | .
Oc1c(C(c2cccs2)N2CCOCC2)sc2ncnn12 (stereo not given) | 15 | -4 | 55* | 4 | 1 | 8
CC[C@@H](C)[C@H](CNC)NC[C@@H](Cc1cccc2ccccc12)NCCc1cccc(C(F)(F)F)c1 | -56 | 1 | 0 | 96* | -9 | .
C/C(=N\NC(=O)c1ccccc1O)c1ccc(Br)s1 | -16 | 1 | 6 | 54* | -40 | 41
Cc1ccc([C@@H]2CC=C(C(=O)O)[C@H](c3ccc(Br)cc3)N2S(=O)(=O)c2ccc(C)cc2)cc1 | 18 | . | . | 5 | 29 | .
O=C(Nc1c(Cl)cc2c(c1Cl)Cc1cc([N+](=O)[O-])ccc1-2)C(Cl)Cl | 9 | . | . | 86* | 14 | .
O=C(O)c1ccc(NC(=O)c2cccc(S(=O)(=O)Nc3ccc(C(=O)O)cc3)c2)cc1 | 11 | 2 | 15 | 3 | 9 | .
Cc1nc2cc(NC(=O)c3ccc(Cl)cc3)ccc2n1C | 50* | 8 | 8 | 29 | -2 | .
O=C(NC(NC(=S)Nc1cccc(Cl)c1)C(Cl)(Cl)Cl)OCc1ccccc1 (stereo not given) | 54* | -1 | -4 | -21 | 58* | -20
O=C(Nc1ccc(Cl)cc1)N1CCSCC1 | -16 | 2 | 13 | -3 | -23 | 6
COc1ccccc1C(=O)Nc1nc(-c2cccs2)c(NC(C)=O)s1 | -24 | -4 | 1 | 51* | -43 | 49
COC(=O)[C@H](NCc1ccc(OC)c(B(O)O)c1)C(C)C | -14 | . | . | -18 | -12 | .
CCOC(=O)c1c(NC(=O)c2ccco2)n(C2CCCCC2)c2nc3ccccc3nc12 | 88* | 1 | 1 | -11 | 71* | 1
COc1ccc(NS(=O)(=O)c2csc(C(=O)N3CCCC3)c2)c(OC)c1 | 0 | -2 | 9 | 0 | 4 | .
